Data on 14 compounds can be found in PubChem BioAssay.

Activity calls are given as the source filed them.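 The calls were made as follows, unless noted: active = fluorescence slope after compound addition differing from the mean of all screened samples at 99.7% confidence, in either direction; inactive = the rest.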

For orientation: inhibition means the relative decrease from the control value, in per cent.

The nature of assay [1]: inhibitors of TNFa-induced NFkB p65 translocation, primary screen, imaging, HUVEC, MLSMR starter and 10KST1 sets (AID 438;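 active = inhibition above 20% together with a positive visual image hit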;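 also: compound added about 3h40 before a 20 min TNFalpha stimulation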;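 as to inhibition: signal is the nuclear over cytoplasmic p65 intensity ratio per well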). To be noted: HUVEC TNFa-induced p65 nuclear translocation; cell count: measured here: nuclei count (cytotoxicity indicator), at 2.08 µM; inhibition: at 2 µM, stronger effect = higher value, 0% TNFa-plus-vehicle, 100% no-TNFa wells.
Assay [2] can be described thus: inhibitors of mutant huntingtin aggregation, primary screen, imaging, exon1htt(103Q)mCFP cells, high-content imaging (AID 483;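 active = visual image review flags a hit and inhibition of aggregation exceeds 20%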;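 also: compound exposure lasted 3 days before fixation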;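 as to nuclei count: percent of the per-plate median nuclei count of sample wells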). As to conditions: exon1htt(103Q)mCFP cell line, aggregate imaging, at 2 µM; inhibition of aggregation: stronger effect = higher value; nuclei count: measured here: cell count, toxicity.
Assay [3] can be described thus: inhibitors of E-selectin induction by TNFa, primary screen, imaging, HUVEC, immunofluorescence, MLSMR starter and 10KST1 sets (AID 487;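 active = visually confirmed hit in the image check and inhibition above 20%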;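 as to inhibition: signal is fraction of cell area covered by stained E-selectin grains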;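 as to nuclei count: 100% = median nuclei count of all wells on the same plate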). As to conditions: HUVEC TNFalpha-induced E-selectin immunofluorescence imaging, at 2 µM; inhibition: stronger effect = higher value; nuclei count: measured here: cell number, toxicity.
Assay [4] has as its target Voltage-gated potassium channel subunit beta-2 (Rattus norvegicus) (UniProt P62483). The experiment in a line: KvBeta enzyme negative modulators, primary screen, biochemical, NADPH fluorescence (AID 622;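 active = fluorescence slope higher than the sample average by over 3 SD, cut at about -0.22 in these data, passing the limit was not always enough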;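 also: slope of raw intensity against log time taken from 70 to 1610 s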). To be noted: recombinant KvBeta, 4-cyanobenzaldehyde reduction, at 10 µM, stronger effect = higher value.
For assay [5] the target is unchanged. Kind of assay: KvBeta positive modulators, primary screen, biochemical, NADPH fluorescence (AID 623;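 active = NADPH fluorescence slope more negative than the mean of all samples by about 3 SD, 99.7% confidence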;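 also: fluorescence intensity change per second fitted from 20 to 320 s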). As to conditions: Recombinant KvBeta, NADPH fluorescence decrease slope, 10 min; at 10 µM; stronger effect = lower value.
Assay [6] concerns the target Alpha-2C adrenergic receptor (Homo sapiens) (UniProt P18825). The experiment in a line: modulators of alpha2C/GIRK thallium flux, primary screen, cell-based, HEK293 alpha2C/GIRK1/2 (AID 624).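 Also: slope of fluorescence ratio to pre-addition baseline per second over 15 to 24 s.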 As to conditions: thallium flux BTC fluorescence, at 10 µM, actives lie on both sides.
Assay [7] is described as follows: inhibitors of Sendai virus-induced IRF3 signaling, primary screen, TLR/RLR signaling modifier project, cell-based, Sendai virus stimulus, luciferase, 10K MLSCN set (AID 602276;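 active = inhibition at or above 50% at 10 µM; inactive = inhibition below 50%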;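 also: firefly luciferase from ISG56 promoter only with Renilla not read in this screen; 0% = Sendai virus plus DMSO and 100% = medium plus DMSO without virus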). As to conditions: HEK293 RL24 IRF3 luciferase reporter, at 10 µM, stronger effect = higher value.
Assay [8] is described as follows: inhibitors of poly I:C-induced TLR3 signaling, primary screen, cell-based, poly I:C stimulus, luciferase, 10K MLSCN set (AID 602277;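 active = inhibition of the reporter signal at or above 50%; inactive = inhibition below 50%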). To be noted: HEK293-TLR3 RL24 IRF3 luciferase reporter, at 10 µM, stronger effect = higher value.

Voltage-gated potassium channel subunit beta-2 (Rattus norvegicus), sequence (P62483 whole entry, looked up): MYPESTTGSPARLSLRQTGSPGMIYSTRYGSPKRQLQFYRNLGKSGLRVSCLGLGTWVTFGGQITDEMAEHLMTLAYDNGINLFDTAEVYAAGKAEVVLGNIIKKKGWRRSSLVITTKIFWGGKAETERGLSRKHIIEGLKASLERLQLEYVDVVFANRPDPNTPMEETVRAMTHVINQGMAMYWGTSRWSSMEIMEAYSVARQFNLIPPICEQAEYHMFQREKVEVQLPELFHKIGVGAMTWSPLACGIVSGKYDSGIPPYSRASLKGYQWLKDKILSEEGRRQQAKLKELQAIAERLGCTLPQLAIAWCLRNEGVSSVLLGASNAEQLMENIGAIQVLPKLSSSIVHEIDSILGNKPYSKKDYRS
Alpha-2C adrenergic receptor (Homo sapiens), sequence (P18825 whole entry, looked up): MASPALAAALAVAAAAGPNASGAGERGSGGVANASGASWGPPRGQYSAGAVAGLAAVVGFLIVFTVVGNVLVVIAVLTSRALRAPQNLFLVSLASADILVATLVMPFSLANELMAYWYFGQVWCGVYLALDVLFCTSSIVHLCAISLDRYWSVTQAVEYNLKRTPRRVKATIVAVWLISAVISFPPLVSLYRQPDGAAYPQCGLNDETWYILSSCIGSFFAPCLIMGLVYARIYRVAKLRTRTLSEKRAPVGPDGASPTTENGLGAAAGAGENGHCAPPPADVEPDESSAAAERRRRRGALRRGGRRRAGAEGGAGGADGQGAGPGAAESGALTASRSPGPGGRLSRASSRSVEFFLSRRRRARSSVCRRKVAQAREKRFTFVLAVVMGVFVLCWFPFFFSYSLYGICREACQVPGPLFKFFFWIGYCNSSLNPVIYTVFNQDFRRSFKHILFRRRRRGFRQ

For `COC(=O)c1ccc(NC(=O)C2CC(=O)N(c3cc(C)ccc3C)C2)cc1` (centres undefined), in assay [1], the cell count came to 504. In addition, the inhibition was 6.6% (inactive) in assay [1], -29.9% (inactive) in assay [3], -15.3% (inactive) in assay [7] and -26.3% (inactive) in assay [8]. The inhibition of aggregation in assay [2] was 8.1% (inactive). The nuclei count in assay [2] amounted to 92.6%; in assay [3], 95.1%. The fluorescence slope in assay [4] was -0.587 (inactive). Also, the NADPH fluorescence slope in assay [5] was -9.6e-06 (inactive). Moreover, the slope in assay [6] was 0.00549 (inactive).
As for `COCCCNC(=O)CCn1c(=O)c2ccccc2n(CC(=O)Nc2ccc(C)cc2C)c1=O`, in assay [1], the cell count is 689. Moreover, the inhibition in assay [1] is -7.3% (inactive); in assay [3], -48.2% (inactive); in assay [7], 8.73% (inactive); in assay [8], 19% (inactive). Further, the inhibition of aggregation in assay [2] is -6.5% (inactive). The values for the nuclei count in assay [2] and in assay [3] were 102% and 111%, respectively. In assay [4], the fluorescence slope was -0.502 (inactive). Further, the NADPH fluorescence slope in assay [5] was -1.8e-05 (inactive). The slope in assay [6] is 0.00709 (inactive).
Regarding `Cc1ccc(S(=O)(=O)N2CCN(S(C)(=O)=O)C2c2ccccc2)cc1` (centres undefined), the cell count in assay [1] amounted to 464. Also, the inhibition in assay [1] was 0% (inactive); in assay [3], 11.6% (inactive); in assay [7] it was 8.09% (inactive); in assay [8], 26.1% (inactive). Also, the inhibition of aggregation in assay [2] is 10.2% (inactive). Besides, the nuclei count in assay [2] is 93.5%; in assay [3], 114%. The fluorescence slope in assay [4] was -0.372 (inactive). Besides, the NADPH fluorescence slope in assay [5] was -4.8e-05 (inactive). Besides, in assay [6], the slope is 0.00576 (inactive).
For `COc1ccc(-n2ccnc2SCC(=O)NCc2ccc3c(c2)OCO3)cc1`, the cell count in assay [1] was 495. Further, the inhibition in assay [1] was 0.2% (inactive); in assay [3], -80% (inactive); in assay [7], 11.9% (inactive); in assay [8], 32.1% (inactive). Moreover, the inhibition of aggregation in assay [2] is -17.1% (inactive). Besides, the nuclei count was found to be 110% in assay [2] and 123% in assay [3]. In assay [4], the fluorescence slope was -0.596 (inactive). For the same compound, the NADPH fluorescence slope in assay [5] is -2.8e-06 (inactive). Besides, in assay [6], the slope is 0.006 (inactive).
Turning to `O=C(c1c(Cl)nc2sccn12)N(C(=O)c1c(Cl)nc2sccn12)c1ccc(Cl)cn1`, in assay [1], the cell count amounted to 819. The inhibition in assay [1] was 3.8% (inactive); in assay [3], -97.4% (inactive); in assay [7], -31.5% (inactive); in assay [8], -77.8% (inactive). Further, in assay [2], the inhibition of aggregation is -20.1% (inactive). Moreover, the nuclei count in assay [2] turned out to be 103%; in assay [3] it was 126%. Also, the fluorescence slope in assay [4] is -0.465 (inactive). The NADPH fluorescence slope in assay [5] is 7.2e-06 (inactive). Moreover, in assay [6], the slope was 0.00593 (inactive).
Regarding `CC(=O)Nc1ccc2c(c1)nc(CCNC(=O)c1ccccc1)n2C`, the cell count in assay [1] was 450. The inhibition in assay [1] is 1.3% (inactive); in assay [3], -62.8% (inactive); in assay [7] it was 1.9% (inactive); in assay [8] it was 98.7% (active). In addition, the inhibition of aggregation in assay [2] is -15.3% (inactive). In addition, the nuclei count in assay [2] was determined as 92.7%; in assay [3] it was 170%. In assay [4], the fluorescence slope was -0.54 (inactive). The NADPH fluorescence slope in assay [5] is -4.9e-05 (inactive). In assay [6], the slope is 0.00514 (inactive).
Take `O=C(CCNC(=O)c1ccc(Br)o1)NC1CCCC1`: the cell count in assay [1] was determined as 507. The inhibition in assay [1] is -18.2% (inactive); in assay [3], -29.9% (inactive); in assay [7], 14.4% (inactive); in assay [8] it was 13.1% (inactive). Besides, the inhibition of aggregation in assay [2] was 35.3% (inactive). In addition, the nuclei count in assay [2] stood at 77.7%; in assay [3], 87.3%. Also, in assay [4], the fluorescence slope was -0.365 (inactive). Further, the NADPH fluorescence slope in assay [5] was -5e-05 (inactive). Moreover, the slope in assay [6] is 0.00549 (inactive).
With `COc1ccccc1Oc1coc2c(CN3CCN(C)CC3)c(O)ccc2c1=O`, in assay [1], the cell count is 541. Further, the inhibition in assay [1] is -0.5% (inactive); in assay [3], -12.9% (inactive); in assay [7] it was 11.8% (inactive); in assay [8], 34.8% (inactive). Further, in assay [2], the inhibition of aggregation is -8.8% (inactive). The nuclei count came to 107% in assay [2] and 89.1% in assay [3]. In addition, in assay [4], the fluorescence slope is -0.0185 (active). Moreover, in assay [5], the NADPH fluorescence slope was 7e-06 (inactive). Moreover, the slope in assay [6] was 0.00281 (inactive).
With `O=C(Cn1cnc2c(nnn2Cc2ccc(Cl)cc2)c1=O)NCC1CCCO1` (centres undefined), the cell count in assay [1] amounted to 641. Further, the inhibition in assay [1] is -18.8% (inactive); in assay [3], -89.9% (inactive); in assay [7], 16.8% (inactive); in assay [8] it was 26% (inactive). In addition, the inhibition of aggregation in assay [2] was -21.6% (inactive). Further, the nuclei count in assay [2] was determined as 89.2%; in assay [3], 132%. The fluorescence slope in assay [4] was -0.522 (inactive). The NADPH fluorescence slope in assay [5] was -4.5e-06 (inactive). Moreover, the slope in assay [6] is 0.00509 (inactive).
In the case of `Cc1nc2cc(N3CCCCC3)c(NC(=O)c3cccnc3)cc2c(=O)n1Cc1ccccc1`, in assay [1], the cell count is 751. In addition, the inhibition in assay [1] was -10.1% (inactive); in assay [3], -2% (inactive); in assay [7] it was -3.36% (inactive); in assay [8], -14% (inactive). In addition, the inhibition of aggregation in assay [2] is 1.2% (inactive). The nuclei count came out at 93.3% in assay [2] and 99.1% in assay [3]. The fluorescence slope in assay [4] is -0.167 (inactive). Besides, the NADPH fluorescence slope in assay [5] was 2.6e-06 (inactive). The slope in assay [6] is 0.00435 (inactive).
As to `Cc1ccc2c(c1)C1CCCC3C1N2CC(=O)N3Cc1ccccc1` (centres undefined), the cell count in assay [1] amounted to 331. The inhibition in assay [1] is -7.1% (inactive); in assay [3], -136% (inactive); in assay [7] it was 7.59% (inactive); in assay [8], -11.1% (inactive). Further, the inhibition of aggregation in assay [2] was -7.3% (inactive). For the same compound, the nuclei count is 81.8% in assay [2] and 131% in assay [3]. The fluorescence slope in assay [4] was -0.498 (inactive). Besides, the NADPH fluorescence slope in assay [5] was -3.8e-05 (inactive). Also, the slope in assay [6] is 0.00336 (inactive).
Consider `COCCOC(=O)c1c(C)oc2ccc(NS(=O)(=O)c3ccc(F)cc3)cc12`, for which, in assay [1], the cell count was found to be 381. The inhibition in assay [1] was 2.5% (inactive); in assay [3], 30.2% (inactive); in assay [7], 14.6% (inactive); in assay [8], 25.3% (inactive). Besides, the inhibition of aggregation in assay [2] is 4.7% (inactive). The nuclei count in assay [2] was 123%; in assay [3], 93%. The fluorescence slope in assay [4] was -0.613 (inactive). For the same compound, the NADPH fluorescence slope in assay [5] is 2.2e-06 (inactive). Moreover, in assay [6], the slope is 0.00626 (inactive).
Consider `Cc1nc2ccc(S(=O)(=O)NCC(=O)N(C)Cc3ccco3)cc2s1`, for which the cell count in assay [1] turned out to be 355. Besides, the inhibition was 5.2% (inactive) in assay [1], -12.8% (inactive) in assay [3], 14.7% (inactive) in assay [7] and 14.5% (inactive) in assay [8]. For the same compound, the inhibition of aggregation in assay [2] is -6.5% (inactive). In addition, the nuclei count in assay [2] came to 95.6%; in assay [3], 101%. In assay [4], the fluorescence slope is -0.503 (inactive). Besides, the NADPH fluorescence slope in assay [5] was -1.2e-05 (inactive). For the same compound, the slope in assay [6] is 0.00704 (inactive).
Turning to `O=C(COc1ccc(S(=O)(=O)NC2CCCCC2)cc1Cl)NCC1CCCO1` (centres undefined), the cell count in assay [1] came out at 310. Besides, the inhibition in assay [1] was -13.4% (inactive); in assay [3] it was -111% (inactive); in assay [7] it was 3.07% (inactive); in assay [8], 9.97% (inactive). The inhibition of aggregation in assay [2] was -14.2% (inactive). Further, the nuclei count in assay [2] came out at 124%; in assay [3], 95.6%. Besides, the fluorescence slope in assay [4] is -0.415 (inactive). Besides, in assay [5], the NADPH fluorescence slope is -1.9e-05 (inactive). The slope in assay [6] is 0.00646 (inactive).
